Data on 53 compounds can be found in ChEMBL document CHEMBL4513216, “Probing the Open Global Health Chemical Diversity Library for Multistage-Active Starting Points for Next-Generation Antimalarials” (ACS Infect Dis, 2020).

The campaign covered roughly 69,000 compounds. About 8,600 (12%) showed an effect of 50% or more. This is one part of a sample in which strong results are shown more often than they occur.

The experiment concerns Plasmodium berghei. As to the kind of experiment: Screen against P. berghei liver stage (PbLuc), transformed with Luciferase, at 10uM. The format is functional, HepG2. The conditions noted are these: tested at 10 uM.
With `CC(O)CN(Cc1cccc(C(N)=O)c1)c1ccccc1` (stereo not drawn), the INHIBITION is 28.9%. Take `CN(CCO)CC1COCCN1C(=O)C1CCCCC1` (stereo not drawn): the INHIBITION worked out at 40.7%. On to `CNC(=O)COc1cccc(CNC(=O)c2c(C)noc2C(C)C)c1`, for which the INHIBITION stood at 37.4%. On to `O=C(C1CCOCC1)N1CCC(OCc2cccnc2)CC1`, for which the INHIBITION amounted to 85.2%.

`Cc1nnc([C@]23COC[C@H]2CN(S(=O)(=O)c2cccnc2)C3)o1`: the INHIBITION is on record as -2.26%. Next, `Cc1cnn(CC2CCCCN2C(=O)c2n[nH]c3ccccc23)c1` (stereo not drawn): -43.5%; `COC(C)(C)CNC(=O)N1CCCC1c1c(C)n[nH]c1C` (stereo not drawn): 82.2%. Regarding `CO[C@@H]1CCN(C(=O)Cc2cccc(F)c2)[C@H]1Cc1cccnc1`, the INHIBITION stood at 19.6%. For the compound `Cc1nccn1-c1ccc(NS(=O)(=O)c2cccnc2)cn1`, the INHIBITION amounted to 6.94%. As to `CCc1nnc2ccc(N3CCN(S(=O)(=O)c4ccc(Cl)s4)CC3)nn12`, the INHIBITION is 32.3%. With `COCCN1CCC2(CCN(c3ncccn3)CC2)C1=O`, the INHIBITION turned out to be 34.6%. As to `CCN(Cc1ccc2c(c1)OCO2)C(=O)c1cccnc1O`, the INHIBITION is reported as -35.5%. Turning to `COCCN1CC[C@]2(CN(Cc3ccccn3)C[C@H]2C)C1=O`, the INHIBITION was -2.03%.

For `COCC1c2c(cnn2C)CCN1Cc1cccc(C)c1` (stereo not drawn), the INHIBITION is 26.3%. In the case of `Cc1ccc(C(=O)N2C[C@@H]3OCCN(CCN4CCCC4)[C@@H]3C2)cn1`, the INHIBITION was 19.9%.

`c1cncc(CN2CCn3c(Cn4cncn4)cnc3C2)c1`: the INHIBITION is recorded as 31.1%.

Take `COc1c(CNC2CCc3cc(Cl)ccc32)c(C)nn1C` (stereo not drawn): the INHIBITION is 59%. Turning to `Cc1nn(C)c2ncc(NC(=O)N3CCNC(=O)C3)cc12`, the INHIBITION was determined as -38%. As to `C[C@@H]1CN(Cc2cc(C3CCCCC3)no2)CC[C@@]1(O)C1CC1`, the INHIBITION is reported as 63.3%. As for `Cc1cnc(NCCCN2CCc3ccccc32)nc1`, the INHIBITION is given as -15.4%. With `Cc1ccc(C)c(NCc2nc3n(n2)CCCCC3)c1`, the INHIBITION was 17.6%.

For the compound `CC[C@H]1N(Cc2ccc(OC)cc2)CCC[C@]12CCC(=O)N2C`, the INHIBITION is on record as 6.27%. As to `COc1ccc(C2CCCN2Cc2nc3c(cnn3C)c(=O)[nH]2)cc1` (stereo not drawn), the INHIBITION stood at -5.25%. Regarding `O=C(c1ccco1)N1CCC2(CC1)C(=O)Nc1ccccc12`, the INHIBITION is listed as 64.4%. As to `CCOc1nnc(CN2CCN(CCOC)C(C)C2)s1` (stereo not drawn), the INHIBITION amounted to 51.7%. In the case of `Cc1cccc(CN2CCc3ncnc(C4CC4)c3CC2)n1`, the INHIBITION came out at -27.4%.

On to `Cc1cccc2[nH]cc(CC(=O)N3CCC(Nc4cccnn4)CC3)c12`, for which the INHIBITION is on record as 24%.

With `CC(=O)NCC(=O)NCC1Cn2nnc(-c3cccc(F)c3)c2CO1` (stereo not drawn), the INHIBITION was 27.6%. In the case of `O=C(NCCc1nccs1)c1cn(CCN2CCNCC2)nn1`, the INHIBITION came to -45%. For `COc1cc(CNCc2ccc(-n3nc(C)cc3C)nc2)cc(OC)c1`, the INHIBITION is reported as -10.193%. Next, `CC(c1ccc(S(N)(=O)=O)cc1)N(C)C(=O)c1ccccc1I` (stereo not drawn): -43.5%. With `COCCC1(C(=O)O)CCCN(C(=O)c2cc(Cl)ccc2F)C1` (stereo not drawn), the INHIBITION is recorded as 58.8%.

On to `CCOC(=O)CN1CC(c2nc(-c3ccsc3)no2)C1`, for which the INHIBITION is reported as 9.96%. As to `Cc1csc(C2(NC(=O)NCCN3CCOCC3)CCC2)n1`, the INHIBITION is 47.4%.

Regarding `O=C(c1cocn1)N1C[C@@H]2CN(CC3CC3)CCO[C@@H]2C1`, the INHIBITION was 6.83%. Turning to `Cc1nn(C)c(C)c1C(C)NC(=O)Nc1cccnc1N1CCCC1` (stereo not drawn), the INHIBITION came to 11.6%. Consider `COCCn1cc2c(n1)C(CNC(=O)c1cc(C)[nH]c1C)OCC2` (stereo not drawn), for which the INHIBITION is 23.6%. Turning to `CC(=O)N1CCCC(Cc2cncc(Br)c2)C1` (stereo not drawn), the INHIBITION is given as 44.1%. For the compound `CC(=O)NC1CCCN(c2nc3ccccc3cc2CO)C1` (stereo not drawn), the INHIBITION is 66.5%. The same measure for `COc1ccc(C(C(=O)O)N2CCC(Cn3cccn3)CC2)c(OC)n1` (stereo not drawn): -40%. Regarding `Cn1cc(NC(=O)CNC(=O)N2CCN(c3ccccc3)CC2)cn1`, the INHIBITION is 21.5%. As to `CNc1ncc(CN(C)Cc2cc(O)c3cc(C)cc(C)c3n2)cn1`, the INHIBITION came out at 35.5%.

In the case of `O=C(C1=CCCCC1)N1CCC2(CC1)COC(COc1ccccn1)C2` (stereo not drawn), the INHIBITION came to 3.41%. `COCCN(Cc1ccco1)Cc1nc(-c2ccc(C)c(F)c2)no1`: the INHIBITION was -16.7%. `N#Cc1ccccc1N1CCCN(CC(=O)Nc2ccccc2Cl)CC1`: the INHIBITION worked out at 63.7%. As for `COc1nn(C)c2c1CCCN(C(=O)COc1ccccc1)C2`, the INHIBITION came to -15.7%. As to `CN1[C@H](CO)C[C@H](CNCc2ccc(CO)o2)[C@@H]1c1ccccc1F`, the INHIBITION is recorded as 28.7%. As for `O=S(=O)(N1CCCC1)N1CCCCC1CCc1ccccc1` (stereo not drawn), the INHIBITION is recorded as 31.8%. In the case of `Cc1cc(N2CCOCC(Cc3ccc4[nH]ccc4c3)C2)ncn1` (stereo not drawn), the INHIBITION turned out to be 67.7%. For the compound `CC(Sc1nnnn1C1CCOCC1)C(=O)NC1CCCCC1` (stereo not drawn), the INHIBITION worked out at 3.47%. With `Cc1ncc2c(n1)CN(CC1CCCCO1)CC2` (stereo not drawn), the INHIBITION was determined as 3.17%. Next, `CNC(=O)c1ccccc1NCc1ncnn1C`: 20%.

As for `Cc1nccn1CCN(C)C(=O)c1cn(-c2ccccc2)nn1`, the INHIBITION was -32.6%.
